Results as given in PubChem BioAssay (NCATS).
Inconclusive results are not listed. Calls of active or inactive are those of the source. Calls follow the shape of the dose curve; as a rule, active = well fitted curve in the direction sought with a large enough effect; inconclusive = small, poorly fitted or top-dose-only effect, or another doubt; inactive = no such curve, though single readings can be large; an effect the other way counts as inactive or inconclusive.

Columns and labels:
[1] = qHTS to identify inhibitors of the type 1 interferon - major histocompatibility complex class I in skeletal muscle: primary screen against the NCATS Pharmaceutical Collection (AID 1347407);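 also: luminescence of HiBiT knocked into endogenous HLA-B as interferon-induced MHC class I level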
In short: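 HLA-B HiBiT myoblasts, dexamethasone-free growth medium + 4 ng/ml IFN-b; compounds pinned 1 h after seeding, […] from 46 uM; 24 h, 37 C, 5% CO2; lytic HiBiT detection, 10 min RT, luminescence.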

[2] = biological target: Protein phosphatase 1D (Homo sapiens) (UniProt O15297); assay: RapidFire Mass Spectrometry qHTS Assay for Modulators of WT P53-Induced Phosphatase 1 (WIP1) (AID 1347424); also: series mostly up to about 63 µM
Chain of Protein phosphatase 1D (Homo sapiens) (O15297 whole entry, looked up): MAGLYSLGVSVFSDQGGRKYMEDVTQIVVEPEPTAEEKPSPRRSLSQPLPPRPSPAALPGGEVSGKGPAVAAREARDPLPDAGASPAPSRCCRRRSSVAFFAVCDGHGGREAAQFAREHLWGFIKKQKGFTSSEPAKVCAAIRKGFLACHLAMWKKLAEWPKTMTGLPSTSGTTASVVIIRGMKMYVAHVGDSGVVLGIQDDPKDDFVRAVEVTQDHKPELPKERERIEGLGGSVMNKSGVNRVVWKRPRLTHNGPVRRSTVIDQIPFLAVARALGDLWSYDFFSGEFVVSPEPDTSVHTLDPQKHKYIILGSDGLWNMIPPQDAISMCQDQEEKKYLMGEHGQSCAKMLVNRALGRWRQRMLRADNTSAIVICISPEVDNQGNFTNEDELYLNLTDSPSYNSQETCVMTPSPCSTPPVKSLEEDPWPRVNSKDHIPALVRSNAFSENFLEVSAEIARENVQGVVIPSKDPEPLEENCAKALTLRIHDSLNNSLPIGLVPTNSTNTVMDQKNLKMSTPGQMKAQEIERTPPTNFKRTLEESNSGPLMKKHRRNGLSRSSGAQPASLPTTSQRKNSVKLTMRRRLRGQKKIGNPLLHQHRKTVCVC
In short: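 RapidFire MS readout of dephosphorylated VEPPL-S-QETFS product, with 1 uM isotope-labelled peptide standard. Reaction: 10 nM WIP1, 2 uM phosphopeptide substrate, 5 min, room temperature, after 1 h compound preincubation; stopped with 0.5% formic acid.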

[3] = biological target: Protein phosphatase 1D (Homo sapiens) (UniProt O15297); assay: Rhodamine-PBP qHTS Assay for Modulators of WT P53-Induced Phosphatase 1 (WIP1) (AID 1347425)
In short: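 Read-out: Rhodamine-PBP fluorescence (ex 525/em 598 nm) for released Pi, read each minute for 11 min after adding 10 uM VEPPL-pS-QETFS; signal taken as f1 minus pre-substrate f0. Enzyme 5 nM WIP1 with 1 hr room-temperature compound preincubation.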

[4] = Primary qHTS for inhibitors of La Crosse Virus (LACV) - induced cell death in SH-SY5Y cells (AID 1508616);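 also: top concentration of the series differs between compounds; higher means more rescue of cells from virus-induced death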
In short: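 Rescue of virus-induced death was read as ATPLite luminescence after 6 days at 37C, scaled between DMSO wells with LACV and without virus. Cells were SH-SY5Y, 6000/well, infected at 0.01 MOI after compound addition.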

[5] = biological target: Calcium and integrin-binding protein 1 (Homo sapiens) (UniProt Q99828); assay: Primary qHTS for Identification of Calcium Integrin Binding Protein 1 (CIB1) Competitor (AID 1508620);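 also: GST tagged CIB1 binding a fluorescein labelled alphaIIb integrin peptide tracer; top concentration of the series differs between compounds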
Chain of Calcium and integrin-binding protein 1 (Homo sapiens) (Q99828 whole entry, looked up): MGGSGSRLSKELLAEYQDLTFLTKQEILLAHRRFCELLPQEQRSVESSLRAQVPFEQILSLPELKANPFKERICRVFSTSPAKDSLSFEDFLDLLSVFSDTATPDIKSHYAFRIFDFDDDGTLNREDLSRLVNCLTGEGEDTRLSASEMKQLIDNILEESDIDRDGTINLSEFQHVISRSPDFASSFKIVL
In short: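 Fluorescence polarization competition: GST-tagged CIB1 (1 uM final) preincubated with compound 15 min at room temperature, then FITC-labelled alphaIIb peptide (100 nM final) added. After 15 min at room temperature, polarization read at Ex 480/Em 540.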

Measured: Potency

CC(C)CCCC(C)NCCC(C)C (stereo not given)
inactive: all assays above

O=C(O)C1CCC1
inactive: all assays above

COc1cc2c(cc1OC)CN(C(=O)[C@H](C)N[C@@H](CCc1ccccc1)C(=O)O)[C@H](C(=O)O)C2
inactive: all assays above

CCOC(=O)O[C@]1(C(=O)OCCl)CC[C@H]2[C@@H]3CCC4=CC(=O)C=C[C@]4(C)[C@H]3[C@@H](O)C[C@@]21C
inactive: all assays above

COc1cc2nc(Cl)nc(N)c2cc1OC
inactive: all assays above

CC(C)(Oc1ccc(Cl)cc1)C(=O)OCCCOC(=O)C(C)(C)Oc1ccc(Cl)cc1
inactive: all assays above

CCO[C@H](Cc1ccc(OCCc2ccc(OS(C)(=O)=O)cc2)cc1)C(=O)O
inactive: all assays above

CC(C)(C)c1cc(C=O)cc(C(C)(C)C)c1O
inactive: all assays above

Cc1ncc([N+](=O)[O-])n1C
inactive: all assays above

CCOC(=O)C(=O)CCCCCCl
inactive: all assays above

O=C(O)c1[nH]n(-c2ccc(S(=O)(=O)O)cc2)c(=O)c1N=Nc1ccc(S(=O)(=O)O)cc1
inactive: all assays above

CNC(=O)c1cnn(-c2nc(N)c3ncn([C@@H]4O[C@H](CO)[C@@H](O)[C@H]4O)c3n2)c1
inactive: all assays above

CC(C)(C)c1ccc(C(=O)CCCCl)cc1
inactive: all assays above

CCCCCC(=O)O[C@]1(C(C)=O)CC[C@H]2[C@@H]3CCC4=CC(=O)CC[C@]4(C)[C@H]3CC[C@@]21C
inactive: all assays above

O=C(CCCl)NCc1ccccc1
inactive: all assays above

CC(=O)OC[C@H]1O[C@@H](OC(C)=O)[C@H](OC(C)=O)[C@@H]1OC(C)=O
inactive: all assays above

CC(C)=CCC/C(C)=C/CC/C(C)=C/C(=O)OCC(=O)[C@@]1(O)CC[C@H]2[C@@H]3CCC4=CC(=O)C=C[C@]4(C)[C@H]3[C@@H](O)C[C@@]21C
inactive: all assays above

CC(C)(C)NCC(O)COc1ccccc1OCC1CCCO1 (stereo not given)
inactive: all assays above

CCOC(=O)C(=O)c1csc(NC=O)n1
inactive: all assays above

CCCCC(CC)CNC(=O)CC(C)OC(=O)CCC(=O)O (stereo not given)
inactive: all assays above

C[C@@H]1C[C@H]2[C@@H]3CCC4=CC(=O)C=C[C@]4(C)[C@@]3(F)[C@@H](O)C[C@]2(C)[C@@]1(O)C(=O)COC(=O)c1ccncc1
not listed: [4]
inactive: all other assays above

O=C(c1ccccc1)c1ccccc1
inactive: all assays above

Cc1onc(-c2c(Cl)cccc2Cl)c1C(=O)Cl
not listed: [4]
inactive: all other assays above

COC(=O)/C=C(/C)N
inactive: all assays above

CC(C)NC(=O)c1ccc(C=O)cc1
not listed: [4]
inactive: all other assays above

CC(=O)OCC[N+](C)(C)C
not listed: [4]
inactive: all other assays above

Oc1ccc(CCNCCCCCCNCCc2ccccc2)cc1O
not listed: [4]
inactive: all other assays above

CC(C)OC(=O)c1cc2c(OCC(O)CNC(C)(C)C)cccc2[nH]1 (stereo not given)
not listed: [4]
inactive: all other assays above

O=C(O)c1ccccc1Nc1cc(Cl)ccc1C(=O)O
not listed: [4]
inactive: all other assays above

C/C(=N/NC(=O)c1ccncc1)C(=O)O
not listed: [4]
inactive: all other assays above

COc1ccc2c(c1)CCCC2=O
not listed: [4]
inactive: all other assays above

CCc1cc(S(=O)(=O)O)c2cc(C(C)C)cccc1-2
not listed: [3]
inactive: all other assays above
